PubChem BioAssay (Tox21)
Inconclusive results are not listed. Active and inactive are the calls of the source. The call rests on the fitted dose curve; in most records, active means well fitted curve in the direction sought with a large enough effect in the repeat runs; inconclusive means weak or mixed curves; inactive means no such curve, though single readings can be large; an effect the other way counts as inactive or inconclusive.

What was measured:
[1] = biological target: Nuclear receptor subfamily 1 group I member 2 (Homo sapiens) (UniProt O75469); experiment: CYP3A4 induction through human pregnane X receptor (PXR) by small molecules, qHTS assay (AID 1346984); further: nearly all actives have a fitted effect of over 40% in size
Outline: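 Cells (DPX-2; HepG2 with PXR element plus CYP3A4-promoter luciferase) settled 5hr, then were treated 24hr at 37C. A 3hr, 3uM-final Luciferin-IPA step preceded luminescence measurement with One-Glo.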

[2] = biological target: Nuclear receptor subfamily 1 group I member 2 (Homo sapiens) (UniProt O75469); experiment: Human pregnane X receptor (PXR) activation by small molecules, qHTS assay (AID 1346985); further: nearly all actives have a fitted effect of over 40% in size
Outline: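 DPX-2 cells (HepG2 co-transfected with a PXR response element and a CYP3A4-promoter luciferase construct) were seeded at 2,000 per well, rested 5 hr at 37C, then exposed to DMSO-dissolved compounds for 24 hr. Activation was read as luciferase luminescence.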

[3] = biological target: Cytochrome P450 2D6 (Homo sapiens) (UniProt P10635); experiment: Cytochrome P450 Family 2 Subfamily D Member 6 (CYP2D6) small molecule antagonists: luciferase reporter qHTS assay (AID 1671196); further: nearly all actives have a fitted effect of over 50% in size; further: potency means the concentration at half of the fitted maximal effect; on activity change, negative = inhibition: series mostly up to about 120 µM
Cytochrome P450 2D6 (Homo sapiens), sequence (P10635 whole entry, looked up): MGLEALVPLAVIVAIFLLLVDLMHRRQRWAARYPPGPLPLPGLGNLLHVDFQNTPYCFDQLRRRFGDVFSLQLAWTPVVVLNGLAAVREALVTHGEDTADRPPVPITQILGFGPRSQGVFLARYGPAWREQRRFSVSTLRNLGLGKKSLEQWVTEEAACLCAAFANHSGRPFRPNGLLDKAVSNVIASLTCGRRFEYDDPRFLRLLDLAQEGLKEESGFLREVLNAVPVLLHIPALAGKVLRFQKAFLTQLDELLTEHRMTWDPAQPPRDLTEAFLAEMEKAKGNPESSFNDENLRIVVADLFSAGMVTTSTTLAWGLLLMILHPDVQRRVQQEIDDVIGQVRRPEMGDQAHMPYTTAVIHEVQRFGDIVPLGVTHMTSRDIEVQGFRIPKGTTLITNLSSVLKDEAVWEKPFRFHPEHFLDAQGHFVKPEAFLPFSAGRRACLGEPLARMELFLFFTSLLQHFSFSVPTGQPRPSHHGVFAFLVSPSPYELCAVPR
Outline: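 Room-temperature luminescent CYP2D6 activity assay: compound preincubated 10 min with enzyme–substrate mix, NADPH-initiated reaction 1 h, detection reagent 20 min before reading.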

[4] = biological target: Cytochrome P450 2C19 (Homo sapiens) (UniProt P33261); experiment: Cytochrome P450 Family 2 Subfamily C Member 19 (CYP2C19) small molecule antagonists: luciferase reporter qHTS assay (AID 1671197); further: nearly all actives have a fitted effect of over 65% in size; further: potency means the concentration at half of the fitted maximal effect; on activity change, negative = inhibition: series mostly up to about 120 µM
Cytochrome P450 2C19 (Homo sapiens), sequence (P33261 whole entry, looked up): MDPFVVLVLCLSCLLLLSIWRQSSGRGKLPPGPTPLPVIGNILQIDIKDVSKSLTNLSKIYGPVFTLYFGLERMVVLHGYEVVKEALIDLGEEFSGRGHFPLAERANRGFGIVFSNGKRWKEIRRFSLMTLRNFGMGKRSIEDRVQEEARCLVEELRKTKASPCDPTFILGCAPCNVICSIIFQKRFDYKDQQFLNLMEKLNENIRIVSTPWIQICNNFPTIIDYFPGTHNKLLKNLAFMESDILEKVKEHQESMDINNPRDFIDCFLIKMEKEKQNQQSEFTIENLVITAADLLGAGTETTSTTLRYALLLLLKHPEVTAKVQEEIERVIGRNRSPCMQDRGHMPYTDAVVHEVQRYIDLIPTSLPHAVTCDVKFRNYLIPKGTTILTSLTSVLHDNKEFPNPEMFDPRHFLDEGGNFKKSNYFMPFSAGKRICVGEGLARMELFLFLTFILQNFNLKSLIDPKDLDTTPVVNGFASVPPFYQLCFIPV
Outline: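 Enzyme-substrate mix with proluciferin substrate (P450-Glo CYP2C19 system) preincubated with compounds 10 min at room temperature; NADPH regeneration solution added, 37C for 1 h; detection reagent stops reaction, luminescence read after 20 min. Ketoconazole positive control.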

[5] = biological target: Cytochrome P450 1A2 (Homo sapiens) (UniProt P05177); experiment: Cytochrome P450 Family 1 Subfamily A Member 2 (CYP1A2) small molecule antagonists: luciferase reporter qHTS assay (AID 1671199); further: nearly all actives have a fitted effect of over 50% in size; further: potency means the concentration at half of the fitted maximal effect; on activity change, negative = inhibition: series mostly up to about 120 µM
Cytochrome P450 1A2 (Homo sapiens), sequence (P05177 whole entry, looked up): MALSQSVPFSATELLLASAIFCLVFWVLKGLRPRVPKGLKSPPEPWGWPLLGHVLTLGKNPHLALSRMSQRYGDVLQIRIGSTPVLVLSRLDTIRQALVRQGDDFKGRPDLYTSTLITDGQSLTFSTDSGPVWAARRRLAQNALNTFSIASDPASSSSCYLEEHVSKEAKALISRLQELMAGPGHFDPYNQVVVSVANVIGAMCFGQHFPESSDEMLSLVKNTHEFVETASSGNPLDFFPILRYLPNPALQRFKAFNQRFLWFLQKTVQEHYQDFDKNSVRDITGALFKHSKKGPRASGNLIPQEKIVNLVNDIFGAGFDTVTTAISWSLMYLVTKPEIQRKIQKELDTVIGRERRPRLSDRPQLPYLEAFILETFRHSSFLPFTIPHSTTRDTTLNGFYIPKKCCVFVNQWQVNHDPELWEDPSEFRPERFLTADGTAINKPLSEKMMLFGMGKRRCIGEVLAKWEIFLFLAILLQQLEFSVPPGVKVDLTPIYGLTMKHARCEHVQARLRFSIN
Outline: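 Room-temperature CYP1A2 reaction with proluciferin substrate: compounds added from DMSO, 10 min preincubation, NADPH regeneration for 1 h. Luciferin detection reagent then added; luminescence recorded as RLU.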

[6] = biological target: Voltage-gated inwardly rectifying potassium channel KCNH2 (Homo sapiens) (UniProt Q12809); experiment: Human Ether-a-go-go-Related Gene (hERG) channel small molecule antagonists: fluorescence cell-based qHTS assay (AID 1671200); further: nearly all actives have a fitted effect of over 50% in size; further: potency means the concentration at half of the fitted maximal effect;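 on activity change, negative = inhibition: hERG-expressing U2OS cells given a thallium stimulus after FluxOR II dye loading; series mostly up to about 77 µM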
Voltage-gated inwardly rectifying potassium channel KCNH2 (Homo sapiens), sequence (Q12809 whole entry, looked up): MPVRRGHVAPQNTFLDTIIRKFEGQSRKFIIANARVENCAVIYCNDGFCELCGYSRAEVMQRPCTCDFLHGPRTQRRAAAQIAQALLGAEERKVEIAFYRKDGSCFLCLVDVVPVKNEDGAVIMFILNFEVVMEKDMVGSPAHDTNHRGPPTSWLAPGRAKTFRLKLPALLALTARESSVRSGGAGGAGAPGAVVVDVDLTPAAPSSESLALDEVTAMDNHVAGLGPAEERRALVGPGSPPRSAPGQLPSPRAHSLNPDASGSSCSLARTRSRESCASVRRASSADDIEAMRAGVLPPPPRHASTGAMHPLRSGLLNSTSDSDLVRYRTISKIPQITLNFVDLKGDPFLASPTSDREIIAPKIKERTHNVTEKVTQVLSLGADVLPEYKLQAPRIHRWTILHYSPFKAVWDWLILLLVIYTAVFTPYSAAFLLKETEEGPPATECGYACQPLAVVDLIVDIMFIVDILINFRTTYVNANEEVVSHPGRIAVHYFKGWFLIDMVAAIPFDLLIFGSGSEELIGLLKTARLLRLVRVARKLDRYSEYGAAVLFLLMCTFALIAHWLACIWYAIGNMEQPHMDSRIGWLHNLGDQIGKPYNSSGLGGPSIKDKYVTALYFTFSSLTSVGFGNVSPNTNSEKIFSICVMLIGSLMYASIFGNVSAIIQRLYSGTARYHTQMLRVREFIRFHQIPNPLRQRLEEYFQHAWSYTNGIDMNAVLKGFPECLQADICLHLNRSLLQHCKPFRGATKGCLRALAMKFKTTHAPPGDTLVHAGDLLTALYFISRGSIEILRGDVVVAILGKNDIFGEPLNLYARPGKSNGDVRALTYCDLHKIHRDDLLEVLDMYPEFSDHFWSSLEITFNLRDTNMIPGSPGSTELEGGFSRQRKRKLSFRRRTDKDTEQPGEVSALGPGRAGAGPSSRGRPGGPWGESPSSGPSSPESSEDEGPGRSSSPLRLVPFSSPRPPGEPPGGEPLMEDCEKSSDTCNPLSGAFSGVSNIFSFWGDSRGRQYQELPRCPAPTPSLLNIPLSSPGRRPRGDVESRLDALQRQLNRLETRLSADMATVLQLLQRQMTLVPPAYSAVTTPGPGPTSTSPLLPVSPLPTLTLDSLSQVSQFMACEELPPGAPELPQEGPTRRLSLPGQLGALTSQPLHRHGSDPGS
Outline: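 Cell line hERG-U2OS; dye FluxOR II, 1 h RT dark; Tl+ stimulus; ex 480/em 540 nm, read each second for 2 min.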

[7] = biological target: Cytochrome P450 3A4 (Homo sapiens) (UniProt P08684); experiment: Cytochrome P450 Family 3 Subfamily A Member 4 (CYP3A4) small molecule antagonists: luciferase reporter qHTS assay (AID 1671201); further: nearly all actives have a fitted effect of over 50% in size; further: potency means the concentration at half of the fitted maximal effect; on activity change, negative = inhibition: series mostly up to about 120 µM
Cytochrome P450 3A4 (Homo sapiens), sequence (P08684 whole entry, looked up): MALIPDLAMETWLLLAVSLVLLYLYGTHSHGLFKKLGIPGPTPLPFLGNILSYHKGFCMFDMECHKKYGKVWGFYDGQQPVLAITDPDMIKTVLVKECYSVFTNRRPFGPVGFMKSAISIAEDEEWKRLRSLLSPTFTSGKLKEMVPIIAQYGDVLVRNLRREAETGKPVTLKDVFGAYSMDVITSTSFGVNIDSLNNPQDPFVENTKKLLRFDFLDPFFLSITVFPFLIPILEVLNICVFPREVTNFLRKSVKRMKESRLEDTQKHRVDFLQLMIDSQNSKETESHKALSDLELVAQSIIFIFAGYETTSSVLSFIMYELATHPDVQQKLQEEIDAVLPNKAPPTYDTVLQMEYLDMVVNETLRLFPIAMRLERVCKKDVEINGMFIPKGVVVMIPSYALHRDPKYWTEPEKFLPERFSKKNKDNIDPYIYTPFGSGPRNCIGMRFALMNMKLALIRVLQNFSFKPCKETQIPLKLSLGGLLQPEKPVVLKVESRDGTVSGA
Outline: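 Room-temperature assay throughout: 10 min compound–enzyme/substrate preincubation, 1 h reaction after NADPH regeneration solution, 20 min detection. Luciferin formed from proluciferin substrate is quantified by luminescence.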

[8] = biological target: Cytochrome P450 2C9 (Homo sapiens) (UniProt P11712); experiment: Cytochrome P450 Family 2 Subfamily C Member 9 (CYP2C9) small molecule antagonists: luciferase reporter qHTS assay (AID 1671198); further: nearly all actives have a fitted effect of over 50% in size; further: potency means the concentration at half of the fitted maximal effect; on activity change, negative = inhibition: series mostly up to about 120 µM
Cytochrome P450 2C9 (Homo sapiens), sequence (P11712 whole entry, looked up): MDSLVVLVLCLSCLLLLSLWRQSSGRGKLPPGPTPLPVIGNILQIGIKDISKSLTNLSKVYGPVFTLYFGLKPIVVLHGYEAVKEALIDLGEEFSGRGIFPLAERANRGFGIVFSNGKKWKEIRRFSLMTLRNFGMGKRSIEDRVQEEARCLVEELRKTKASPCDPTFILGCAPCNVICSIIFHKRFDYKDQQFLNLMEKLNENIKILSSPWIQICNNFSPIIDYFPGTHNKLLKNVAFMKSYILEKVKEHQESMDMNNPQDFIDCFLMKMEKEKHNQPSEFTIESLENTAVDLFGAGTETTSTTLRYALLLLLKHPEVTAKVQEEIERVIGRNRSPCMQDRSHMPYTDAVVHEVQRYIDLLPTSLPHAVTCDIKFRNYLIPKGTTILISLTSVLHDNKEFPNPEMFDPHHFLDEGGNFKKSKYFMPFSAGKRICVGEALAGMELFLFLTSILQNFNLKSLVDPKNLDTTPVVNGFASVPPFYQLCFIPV
Outline: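 P450-Glo proluciferin substrate with CYP2C9 enzyme; 10 min RT preincubation, then NADPH regeneration 1 h at 37C; luciferin detection reagent 20 min RT, luminescence in relative luminescence units.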
On the % scale 0 is the no-effect control and ±100 the full control effect.

CC(=O)Nc1ncc([N+](=O)[O-])s1
active: Potency [5] 15.5 µM
inactive: outcome [1] | Potency [2] | Potency [3] | Potency [4] | Potency [6] | Potency [7]

CCC1Nc2cc(Cl)c(S(N)(=O)=O)cc2S(=O)(=O)N1 (stereo unspecified)
inactive: outcome [1] | Potency [2] | Potency [3] | Potency [4] | Potency [8] | Potency [6] | Potency [7]

O=c1[nH]c(=O)c2ccccc2o1
inactive: outcome [1] | Potency [2] | Potency [3] | Potency [8] | Potency [6] | Potency [7]

Nc1ccc(/C=C/c2ccc(N)cc2S(=O)(=O)O)c(S(=O)(=O)O)c1
inactive: outcome [1] | Potency [2] | activity change, negative = inhibition [3] -0.348% [at 0.435 µM] | activity change, negative = inhibition [4] 14.7% [at 0.435 µM] | activity change, negative = inhibition [8] 3.26% [at 0.435 µM] | activity change, negative = inhibition [5] 12.7% [at 0.435 µM] | activity change, negative = inhibition [6] 0.168% [at 0.29 µM] | activity change, negative = inhibition [7] 15.4% [at 0.435 µM]

Cn1c(=O)c2c(ncn2CC2OCCO2)n(C)c1=O
inactive: outcome [1] | Potency [2] | Potency [3] | Potency [8] | Potency [7]

CC(C)(CO)[C@@H](O)C(=O)NCCCO
inactive: outcome [1] | Potency [2] | Potency [3] | Potency [4] | Potency [8] | Potency [6] | Potency [7]

F[Si-2](F)(F)(F)(F)F
inactive: outcome [1] | Potency [2] | Potency [3] | Potency [4] | Potency [8] | Potency [5] | Potency [7]

CC(=O)N(CC(O)CO)c1c(I)c(C(=O)NCC(O)CO)c(I)c(C(=O)NCC(O)CO)c1I (stereo unspecified)
inactive: outcome [1] | Potency [2] | Potency [3] | Potency [4] | Potency [5] | Potency [6] | Potency [7]

CCNC(=O)/C=C/c1cccc(Br)c1
inactive: outcome [1] | Potency [2] | Potency [3] | Potency [4] | Potency [8] | Potency [6] | Potency [7]
active: Potency [5] 2.57 µM

Cc1c(C(C)C)c(=O)n(-c2ccccc2)n1C
inactive: outcome [1] | Potency [2] | Potency [8] | Potency [5] | Potency [6] | Potency [7]

O=C(CN1CCN(Cc2ccc3c(c2)OCO3)CC1)N1c2ccccc2Sc2ccccc21
inactive: outcome [1] | Potency [5]
active: Potency [3] 0.55 µM | Potency [4] 34.7 µM | Potency [8] 15.5 µM

CC(C)(C)NCCO
inactive: Potency [3] | Potency [4] | Potency [8] | Potency [6] | Potency [7]
active: Potency [5] 39.9 µM

Cc1cccc(NC(=S)N(C)C)c1
active: Potency [4] 79.6 µM | Potency [5] 35.6 µM
inactive: Potency [3] | Potency [8] | Potency [6] | Potency [7]

CC(=O)OC(C)(C)Cc1ccccc1
inactive: Potency [3] | Potency [4] | Potency [8] | Potency [5] | Potency [6] | Potency [7]

CCN1CN(CC)CN(CC)C1
inactive: Potency [3] | Potency [4] | Potency [8] | Potency [5] | Potency [6] | Potency [7]

SCCSCCS
inactive: Potency [3] | Potency [4] | Potency [8] | Potency [5] | Potency [6] | Potency [7]

CCCCCCCCCCCCCC(=O)OC
inactive: Potency [3] | Potency [4] | Potency [8] | Potency [5] | Potency [6] | Potency [7]

O=C1OC(=O)c2cc(Oc3ccc4c(c3)C(=O)OC4=O)ccc21
inactive: Potency [3] | Potency [4] | Potency [8] | Potency [5] | Potency [6] | Potency [7]

C=CCOc1cc(Cl)ccc1C(=O)NCCN(CC)CC
active: Potency [3] 0.275 µM | Potency [4] 6.92 µM | Potency [5] 2.57 µM | Potency [6] 9.52 µM | Potency [7] 17.4 µM
inactive: Potency [8]

CCCCCCCCCCCCC
inactive: Potency [3] | Potency [4] | Potency [8] | Potency [5] | Potency [6] | Potency [7]

Nc1cc(Cl)cc(S(=O)(=O)O)c1O
inactive: Potency [3] | Potency [5] | Potency [6] | Potency [7]
active: Potency [4] 41 µM | Potency [8] 20.6 µM

CCCCC(CC)C(=O)OC(C)C (stereo unspecified)
inactive: Potency [3] | Potency [4] | Potency [8] | Potency [5] | Potency [6] | Potency [7]

O=[Si]=O
inactive: Potency [3] | Potency [4] | Potency [8] | Potency [5] | Potency [6] | Potency [7]

COc1cc([N+](=O)[O-])ccc1N
inactive: Potency [3] | Potency [4] | Potency [8] | Potency [6]
active: Potency [5] 22.4 µM

CO[Si](CCCS)(OC)OC
inactive: Potency [3] | Potency [4] | Potency [8] | Potency [5] | Potency [6]

O=C(O)Cc1cccc(-c2cc(CCCCCCc3ccc(O[C@H]4O[C@H](CO)[C@@H](O)[C@H](O)[C@@H]4O)c(-c4cccc(CC(=O)O)c4)c3)ccc2O[C@H]2O[C@H](CO)[C@@H](O)[C@H](O)[C@@H]2O)c1
inactive: activity change, negative = inhibition [3] 0.276% [at 0.435 µM] | activity change, negative = inhibition [4] 11.7% [at 0.435 µM] | activity change, negative = inhibition [8] 0.681% [at 0.435 µM] | activity change, negative = inhibition [5] -0.131% [at 0.435 µM] | activity change, negative = inhibition [6] -0.102% [at 0.29 µM] | activity change, negative = inhibition [7] 0.205% [at 0.435 µM]
